# Source: the supplement of paper PMC8728848
# About 410 targets per protein were measured; listed, in parts, are those with the strongest signals and a random draw of the rest.
# B1: Intelectin-1a (Mus musculus) (protein)
# chain: AEWSHPQFEKAEENLDTNRWGNSFFSSLPRSCKEIKQEHTKAQDGLYFLRTKNGVIYQTFCDMTTAGGGWTLVASVHENNMRGKCTVGDRWSSQQGNRADYPEGDGNWANYNTFGSAEAATSDDYKNPGYFDIQAENLGIWHVPNKSPLHNWRKSSLLRYRTFTGFLQHLGHNLFGLYKKYPVKYGEGKCWTDNGPALPVVYDFGDARKTASYYSPSGQREFTAGYVQFRVFNNERAASALCAGVRVTGCNTEHHCIGGGGFFPEGNPVQCGDFASFDWDGYGTHNGYSSSRKITEAAVLLFYR
# Legend:
# Assay in all cases: glycan array binding signal (z-score within array); higher = stronger binding
# Details in all cases: glycan notation: IUPAC condensed, linker removed
# [1] = molecular target: Fuc(a1-2)Gal(b1-3)GlcNAc(b1-2)Man(a1-3)[Fuc(a1-2)Gal(b1-3)GlcNAc(b1-2)Man(a1-6)]Man(b1-4)GlcNAc(b1-4)[Fuc(a1-6)]GlcNAc
# Outline: (§1)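 Glycan array data were curated from 3228 arrays in the Consortium for Functional Glycomics database and kept only where the protein sequence was available. Glycan names were converted to IUPAC-condensed notation, and columns mapping to the same glycan were averaged. The binding signal is a within-array Z-score, averaged across arrays of the same protein sequence at different concentrations or buffers and across linkers. Negative Z-scores can be read as non-binding.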
# [2] = molecular target: Fuc(a1-2)Gal(b1-3)GlcNAc(b1-3)GalNAc
# Outline: as §1
# [3] = molecular target: Fuc(a1-2)Gal(b1-3)[Fuc(a1-4)]GlcNAc(b1-2)Man(a1-3)[Fuc(a1-2)Gal(b1-3)[Fuc(a1-4)]GlcNAc(b1-2)Man(a1-6)]Man(b1-4)GlcNAc(b1-4)GlcNAc
# Outline: as §1
# [4] = molecular target: Fuc(a1-2)Gal(b1-4)GlcNAc(b1-2)Man
# Outline: as §1
# [5] = molecular target: Fuc(a1-2)Gal(b1-4)GlcNAc(b1-2)Man(a1-3)[Fuc(a1-2)Gal(b1-4)GlcNAc(b1-2)Man(a1-6)]Man(b1-4)GlcNAc(b1-4)GlcNAc
# Outline: as §1
# [6] = molecular target: Fuc(a1-2)Gal(b1-4)GlcNAc(b1-3)[Fuc(a1-2)Gal(b1-4)GlcNAc(b1-6)]GalNAc
# Outline: as §1
# [7] = molecular target: Fuc(a1-2)Gal(b1-4)[Fuc(a1-3)]GlcNAc(b1-3)Gal(b1-4)[Fuc(a1-3)]GlcNAc
# Outline: as §1
# Fuc(a1-2)Gal6S(b1-4)Glc = molecular target: Fuc(a1-2)Gal6S(b1-4)Glc
# Outline: as §1
# [8] = molecular target: Fuc(a1-2)[Gal(a1-3)]Gal(b1-3)GlcNAc(b1-2)Man(a1-3)[Fuc(a1-2)[Gal(a1-3)]Gal(b1-3)GlcNAc(b1-2)Man(a1-6)]Man(b1-4)GlcNAc(b1-4)GlcNAc
# Outline: as §1
# [9] = molecular target: Fuc(a1-2)[Gal(a1-3)]Gal(b1-3)GlcNAc(b1-2)Man(a1-3)[Fuc(a1-2)[Gal(a1-3)]Gal(b1-3)GlcNAc(b1-2)Man(a1-6)]Man(b1-4)GlcNAc(b1-4)[Fuc(a1-6)]GlcNAc
# Outline: as §1
# [10] = molecular target: Fuc(a1-2)[Gal(a1-3)]Gal(b1-4)GlcNAc(b1-2)Man(a1-3)[Fuc(a1-2)[Gal(a1-3)]Gal(b1-4)GlcNAc(b1-2)Man(a1-6)]Man(b1-4)GlcNAc(b1-4)GlcNAc
# Outline: as §1
# [11] = molecular target: Fuc(a1-2)[GalNAc(a1-3)]Gal
# Outline: as §1
# [12] = molecular target: Fuc(a1-2)[GalNAc(a1-3)]Gal(b1-3)GlcNAc(b1-2)Man(a1-3)[Fuc(a1-2)[GalNAc(a1-3)]Gal(b1-3)GlcNAc(b1-2)Man(a1-6)]Man(b1-4)GlcNAc(b1-4)GlcNAc
# Outline: as §1
# [13] = molecular target: Fuc(a1-3)[Gal(b1-4)]GlcNAc(b1-6)[Neu5Ac(a2-3)Gal(b1-3)]GalNAc
# Outline: as §1
# [14] = molecular target: Fuc(a1-3)[GalNAc3S(b1-4)]GlcNAc
# Outline: as §1
# [15] = molecular target: Gal(a1-3)Gal(b1-3)GlcNAc(b1-2)Man(a1-3)[Gal(a1-3)Gal(b1-3)GlcNAc(b1-2)Man(a1-6)]Man(b1-4)GlcNAc(b1-4)GlcNAc
# Outline: as §1
# [16] = molecular target: Gal(a1-3)Gal(b1-3)GlcNAc(b1-3)GalNAc
# Outline: as §1
# [17] = molecular target: Gal(a1-3)Gal(b1-4)[Fuc(a1-3)]GlcNAc(b1-2)Man(a1-3)[Gal(a1-3)Gal(b1-4)[Fuc(a1-3)]GlcNAc(b1-2)Man(a1-6)]Man(b1-4)GlcNAc(b1-4)GlcNAc
# Outline: as §1
# [18] = molecular target: Gal(b1-3)GlcNAc(b1-3)Gal(b1-4)GlcNAc(b1-6)[Gal(b1-3)GlcNAc(b1-3)]Gal(b1-4)Glc
# Outline: as §1
# [19] = molecular target: Gal(b1-3)[Neu5Ac(a2-6)]GlcNAc(b1-6)Gal(b1-4)Glc
# Outline: as §1
# Gal3S(b1-3)GlcNAc = molecular target: Gal3S(b1-3)GlcNAc
# Outline: as §1
# Gal3S(b1-4)Glc = molecular target: Gal3S(b1-4)Glc
# Outline: as §1
# Gal4S(b1-4)GlcNAc = molecular target: Gal4S(b1-4)GlcNAc
# Outline: as §1
# Gal6S(b1-4)Glc6S = molecular target: Gal6S(b1-4)Glc6S
# Outline: as §1
# [20] = molecular target: GalNAc(a1-3)Fuc(a1-2)Gal(b1-4)GlcNAc(b1-3)[GalNAc(a1-3)Fuc(a1-2)Gal(b1-4)GlcNAc(b1-6)]GalNAc
# Outline: as §1
# GalNAc(b1-3)Gal = molecular target: GalNAc(b1-3)Gal
# Outline: as §1
# [21] = molecular target: Glc(a1-6)Glc(a1-6)Glc(a1-6)Glc
# Outline: as §1
# GlcA(b1-3)Gal = molecular target: GlcA(b1-3)Gal
# Outline: as §1
# [22] = molecular target: GlcNAc(a1-4)Gal(b1-4)GlcNAc(b1-3)Gal(b1-4)[Fuc(a1-3)]GlcNAc(b1-3)Gal(b1-4)[Fuc(a1-3)]GlcNAc
# Outline: as §1
# [23] = molecular target: GlcNAc(b1-3)Gal(b1-3)GalNAc
# Outline: as §1
binder,measurement,setting,value
B1,glycan array binding signal (z-score),[1],-0.492
same,glycan array binding signal (z-score),[2],2.92
same,glycan array binding signal (z-score),[3],2.9
same,glycan array binding signal (z-score),[4],1.06
same,glycan array binding signal (z-score),[5],-0.329
same,glycan array binding signal (z-score),[6],-0.517
same,glycan array binding signal (z-score),[7],-1.05
same,glycan array binding signal (z-score),Fuc(a1-2)Gal6S(b1-4)Glc,1.88
same,glycan array binding signal (z-score),[8],0.954
same,glycan array binding signal (z-score),[9],3.73
same,glycan array binding signal (z-score),[10],-0.423
same,glycan array binding signal (z-score),[11],0.968
same,glycan array binding signal (z-score),[12],0.792
same,glycan array binding signal (z-score),[13],-0.328
same,glycan array binding signal (z-score),[14],0.115
same,glycan array binding signal (z-score),[15],2.64
same,glycan array binding signal (z-score),[16],-0.09
same,glycan array binding signal (z-score),[17],2.76
same,glycan array binding signal (z-score),[18],2.74
same,glycan array binding signal (z-score),[19],0.312
same,glycan array binding signal (z-score),Gal3S(b1-3)GlcNAc,-0.392
same,glycan array binding signal (z-score),Gal3S(b1-4)Glc,-0.304
same,glycan array binding signal (z-score),Gal4S(b1-4)GlcNAc,-0.354
same,glycan array binding signal (z-score),Gal6S(b1-4)Glc6S,-0.38
same,glycan array binding signal (z-score),[20],1.24
same,glycan array binding signal (z-score),GalNAc(b1-3)Gal,-0.938
same,glycan array binding signal (z-score),[21],-0.709
same,glycan array binding signal (z-score),GlcA(b1-3)Gal,0.662
same,glycan array binding signal (z-score),[22],5.84
same,glycan array binding signal (z-score),[23],-0.724
